The panel holds about 83,000 compounds, 20% with a hit somewhere; the sample as a whole holds those more often.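 Note: values are percent growth. 100 is the growth of untreated cells, values between 100 and 0 indicate rising inhibition; between -100 and 0 indicates cell death.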 Activity calls are given as the source filed them. How the source made its calls: active means growth percent below 10; inactive means the rest.
Legend:
Assay in all cases: NCI-60 one-dose screen, 48 h (100 = growth as untreated, 0 = no growth, -100 = all killed)
T-47D breast = conditions: 10 µM
BT-549 breast = conditions: 10 µM
MDA-MB-435 melanoma = conditions: 10 µM
MCF7 breast = conditions: 10 µM unless noted
HCT-116 colon = conditions: 10 µM
HCC-2998 colon = conditions: 10 µM
KM12 colon = conditions: 10 µM
SW-620 colon = conditions: 10 µM

Measured: growth

CSC[C@H](NC(=O)COc1cccc2cnccc12)C(=O)NC(Cc1ccccc1)C(O)C(=O)N1CSC[C@H]1C(=O)NC(C)(C)C (some centres not stated)
inactive: T-47D breast 111% | BT-549 breast 105% | MDA-MB-435 melanoma 103% | MCF7 breast 114% | HCT-116 colon 121% | HCC-2998 colon 108% | KM12 colon 116%

COC(=O)/C=C1\Sc2cc(F)ccc2NC1=O
inactive: T-47D breast 84.5% | BT-549 breast 127% | MDA-MB-435 melanoma 100% | MCF7 breast 83.7% | HCT-116 colon 90.1% | HCC-2998 colon 126% | KM12 colon 107%

Oc1ccc(O)cc1
inactive: T-47D breast 114% | BT-549 breast 82.7% | MDA-MB-435 melanoma 99.7% | HCT-116 colon 107% | HCC-2998 colon 114% | KM12 colon 103%

CCOC(=O)c1coc(C(=O)OCC)c1C(=O)OCC
inactive: T-47D breast 117% | BT-549 breast 119% | MDA-MB-435 melanoma 108% | MCF7 breast 113% | HCT-116 colon 115% | HCC-2998 colon 108% | KM12 colon 106%

O=C(O)c1ccnc(Br)c1
inactive: T-47D breast 96.9% | BT-549 breast 105% | MDA-MB-435 melanoma 104% | SW-620 colon 103% | MCF7 breast 91.7% | HCT-116 colon 103% | KM12 colon 103%

Cc1ccc(Cl)cc1N1C(=O)CC(Sc2ccccc2N)C1=O (configuration not stated)
inactive: T-47D breast 103% | BT-549 breast 111% | MDA-MB-435 melanoma 102% | MCF7 breast 90.2% | HCT-116 colon 111% | HCC-2998 colon 101% | KM12 colon 112%

C=CCNc1nnc(C)s1
inactive: T-47D breast 95.4% | BT-549 breast 122% | MDA-MB-435 melanoma 124% | MCF7 breast 102% | HCT-116 colon 104% | HCC-2998 colon 112% | KM12 colon 101%

CC1=C(/C=C/C(C)=C/C=C/C(C)=C/CO)C(C)(C)CCC1
inactive: T-47D breast 96.6% | BT-549 breast 108% | MDA-MB-435 melanoma 107% | MCF7 breast 125% | HCT-116 colon 107% | HCC-2998 colon 108% | KM12 colon 109%

CC(C)(C)n1nc(C2CC2)c(Br)c1NC(=O)c1ccccc1F
inactive: T-47D breast 108% | BT-549 breast 110% | MDA-MB-435 melanoma 102% | MCF7 breast 95.7% | HCT-116 colon 109% | HCC-2998 colon 106% | KM12 colon 98.5%

Reference: PubChem BioAssay (NCI)
